D3 ag: D3 dopamine receptor (human) agonism | P35462 | D3R DiscoveRx beta-arrestin cells, luminescence, 90 min | max activation, % | hit rate 0.58% among 410,000 | AID 652048; in the data active means max activation above about 30%; further: 0% is about no effect
Target sequence (P35462 whole entry, looked up): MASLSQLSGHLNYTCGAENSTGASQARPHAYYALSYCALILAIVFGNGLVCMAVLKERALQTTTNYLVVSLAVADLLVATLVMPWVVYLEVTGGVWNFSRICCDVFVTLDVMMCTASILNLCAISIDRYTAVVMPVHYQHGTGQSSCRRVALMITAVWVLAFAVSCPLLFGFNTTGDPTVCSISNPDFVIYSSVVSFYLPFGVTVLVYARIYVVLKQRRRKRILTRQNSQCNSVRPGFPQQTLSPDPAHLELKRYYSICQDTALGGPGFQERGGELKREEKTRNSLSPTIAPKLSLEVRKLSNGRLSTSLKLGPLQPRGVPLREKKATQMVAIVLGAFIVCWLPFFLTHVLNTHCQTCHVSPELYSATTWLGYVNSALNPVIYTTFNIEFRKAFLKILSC
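Agonist mode: compounds and dopamine controls were applied to plated cells for 90 min at 37 degrees C after an overnight attachment at 1500 cells/well. Luminescent read-out followed 30 - 60 minutes at room temperature with DiscoveRx detection reagent.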
DRD3 antagonist: antagonists of human D3 dopamine receptor. P35462. D3R cells, DiscoveRx beta-arrestin luminescence, antagonist mode; active compounds read low. max response, negative = inhibition, %. hit rate 2.5% among 360,000; in the data active means max response below about -50%; inconclusive means no clear call, values can overlap the other calls; further: on the % scale 0 is the no-effect control and ±100 the full control effect
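Cells plated overnight at 1500 cells/well, then exposed to library compounds with dopamine controls for 90 minutes at 37 degrees C. DiscoveRx reagent added for 30–60 minutes at room temperature; luminescence read, quantitative HTS format.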
SW480 rereplic: DNA re-replication induction in SW480 cells; SW480 DNA re-replication, Hoechst DNA content imaging, 48 h; Potency, µM (top dose mostly 46.1 µM), for the others: top-dose re-replication activation, usual class: activators; hit rate 1.8% among 340,000; AID 624297; further: potency means the concentration at half of the fitted maximal effect; % of control where 0% means no effect; nearly all actives have a fitted effect of over 55% in size
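Readout is total intensity of Hoechst-stained nuclei, excited at 405 nm and collected at 500-530 nm. Compound treatment lasted 48 hr at 37 C in 5% CO2 before staining.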
MCF10A rereplic: induces DNA re-replication in MCF 10a normal breast cells. hit rate 2.9% among 350,000. MCF 10A DNA re-replication, Hoechst nuclear intensity, 48 h. Potency, µM (titrated, usually from 46.1 µM), for inactives: at the highest dose activity, positive = re-replication, actives largely listed as activators; further: potency means the concentration at half of the fitted maximal effect; % of control where 0% means no effect; nearly all actives have a fitted effect of over 50% in size
KB-3-1 tox: KB-3-1 parental cell cytotoxicity; Potency, µM (series often up to 46.1 µM), hits mostly cytotoxic; KB-3-1 viability, CellTiter-Glo ATP luminescence, 72 h; AID 1347075; hit rate 1.4% among 400,000; further: potency means the concentration at half of the fitted maximal effect; on the % scale 0 is the no-effect control and ±100 the full control effect; nearly all actives have a fitted effect of over 60% in size
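Cytotoxicity in the drug-sensitive parental line KB-3-1 was scored as loss of CellTiter-Glo luminescence following 72 h incubation with compound. Values come from curve fitting of normalized concentration-response data.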
KB-V1 MDR tox: KB-V1 MDR subline cytotoxicity. KB-V1 MDR cells viability, CellTiter-Glo, 72 h. Potency, µM (highest dose often 46.1 µM), hits mostly cytotoxic. hit rate 3.4% among 400,000; further: potency means the concentration at half of the fitted maximal effect; on the % scale 0 is the no-effect control and ±100 the full control effect; nearly all actives have a fitted effect of over 60% in size
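Readout: CellTiter-Glo luminescence, 10 min after addition. Cells: KB-V1 MDR subline, 72 h at 37 degrees C with compound. Analysis: corrected, normalized data fitted to concentration-effect curves.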
* = called active by the depositor; i = inactive; ? = inconclusive; nt = no result shown. In the library only some 8.9% were active in any assay of this set; here they are far more common. Unless noted, the call rests on the fitted dose curve; in most records, active means well fitted curve in the direction sought with a large enough effect; inconclusive means small, poorly fitted or top-dose-only effect, or another doubt; inactive means no such curve, though single readings can be large; an effect the other way counts as inactive or inconclusive.

SMILES	D3 ag	DRD3 antagonist	SW480 rereplic	MCF10A rereplic	KB-3-1 tox	KB-V1 MDR tox
CCOC(=O)c1ccc(NC(=O)C2CCCN(c3ccc(Sc4ccc(C)cc4)nn3)C2)cc1 (stereo not drawn)	-7	nt	nt	nt	i	i
O=C(/C=C/c1cccs1)Nc1cccc([S+](=O)([O-])Nc2ccccc2F)c1	nt	nt	nt	nt	i	i
COc1cc(/C=C/C(=O)c2ccc(NS(=O)(=O)c3ccc(C)cc3)cc2)ccc1OC(F)F	-5	-28	?	23µM*	i	?
CC(C)N(C(=O)CN(C#N)c1nc(N(C)C)nc(N(C)C)n1)c1ccccc1	-1	-21	-6%	-8%	i	6.5µM*
COc1ccc(N/C=C/C(=O)c2ccc(OC)c(OC)c2)cc1	14	2	12%	21µM*	i	?
N#CC1=C(N)NC(SCc2ccccc2)=C(C#N)C12CCCC2	-5	-5	?	18µM*	?	?
CCOC(=O)c1c(N)sc2c(OCC)c(Br)ccc12	5	29	21µM*	?	i	i
O=C(CSc1nnnn1-c1ccccc1)Nc1ccccc1	-1	?	-8%	-2%	i	i
O=C(NCc1ccc2c(c1)OCO2)c1ccc(COc2cc(Cl)ccc2Cl)o1	-11	18	10%	19%	i	?
Cc1cc(C)cc(NC(=O)C(=O)NCC(c2cccnc2)N2CCN(c3ccccc3)CC2)c1 (stereo not drawn)	-15	nt	nt	nt	i	i
CC(C)CSC1=NSC2=NC(=O)/C(=C\c3ccccc3)C(=N)N12	2	1	25%	15µM*	i	i
Cn1cc(S(=O)(=O)N2CCOCC2)cc1C(=O)Nc1ccc(Cl)c(C(F)(F)F)c1	1	nt	nt	nt	nt	nt
COc1ccc(COC(=O)C2=C(C)NC(=O)CC2c2cccc(Cl)c2Cl)cc1 (stereo not drawn)	-3	nt	nt	nt	i	i
CC(=O)c1c(C)oc2ccc(N(C(=O)c3ccncc3)S(=O)(=O)c3ccc(C)cc3C)cc12	4	nt	nt	nt	?	23µM*
Cc1ccc(NC(=O)c2cccc(OCc3c(C)noc3C)c2)cc1S(=O)(=O)Nc1ccccc1Cl	6	63	?	?	i	7.3µM*
COc1ccc(OCC(=O)Nc2cc(OC)ccc2N2CCCCC2)cc1	36*	25	-4%	?	i	i
CCn1nc(C)c(NC(=O)c2cnn3c(C(F)F)cc(-c4ccccc4)nc23)c1C	-1	7	5%	-1%	?	i
CSc1nnc(-c2sc3cc(Cl)ccc3c2Cl)n1C	1	8	16%	?	?	18µM*
O=C(/C=C/c1ccccc1Br)c1ccc2c(c1)OCO2	-17	-15	?	?	?	?
Cn1c(=O)c2c(nc(SCCN3CCOCC3)n2Cc2cccc3ccccc23)n(C)c1=O	0	-13	0%	-2%	i	4.1µM*
CCN(CC)CCCNC(=O)Cn1nc(C)n2c(cc3sccc32)c1=O	-16	nt	nt	nt	i	i
COc1ccc(C(=O)c2ccc(N(C)C)cc2)c2ccccc12	0	-7	-3%	-3%	5.2µM*	2.1µM*
C=CCn1cccc(C(=O)Nc2ccc(F)cc2)c1=O	0	-16	-11%	-5%	i	i
O=C(Cc1ccccc1)NC1CCN(Cc2ccccc2)CC1	-17	?	1%	8%	i	i
COc1ccc(NC(=O)c2oc3ccc(S(=O)(=O)N4CCCCC4)cc3c2C)cc1Cl	-2	nt	nt	nt	i	?
SMILES	D3 ag	DRD3 antagonist	SW480 rereplic	MCF10A rereplic	KB-3-1 tox	KB-V1 MDR tox
O=C(Nc1ccc2c(c1)OCCO2)c1cnn(-c2ccccc2)n1	5	-3	-3%	?	i	?
O=C(CC(=O)NCc1ccc(Cl)cc1)NCc1ccc(Cl)cc1	5	9	-2%	-2%	i	i
COc1ccc(C(=O)N(Cc2ccco2)Cc2cc3cc(C)ccc3[nH]c2=O)cc1OC	-1	0	10%	3%	i	i
O=C(CSc1nc(=O)[nH]c2c1CCC2)Nc1cc(C(F)(F)F)ccc1Cl	2	nt	nt	nt	nt	nt
OCCC1CN(Cc2cccs2)CCN1Cc1ccccc1 (stereo not drawn)	-19	-24	0%	10%	i	i
O=C(NC1CCCC1)C1C(c2ccc(C(F)(F)F)cc2)=Nc2ccccc2N1C(=O)c1cc2ccccc2[nH]1 (stereo not drawn)	-7	-1	nt	nt	?	13µM*
CCN(CC)S(=O)(=O)c1ccc(Cl)c(NC(=O)COC(=O)c2cccn2C)c1	2	8	3%	2%	i	15µM*
COc1ccc(C(CNC(=O)CCNS(=O)(=O)c2ccc(Br)cc2)N2CCOCC2)cc1 (stereo not drawn)	-19	-5	-12%	-3%	i	i
CCN(CC)CCCNC(=O)CNC(=O)c1nn(-c2ccc(OC)cc2OC)c(=O)c2ccccc12	-9	0	nt	nt	i	?
CC(C)(C)c1ccc(/C=C/C(=O)Nc2ccc(S(N)(=O)=O)cc2)cc1	25	nt	nt	nt	?	i
CS(=O)(=O)c1ccc2nc(NC(=O)c3ccccc3Cl)sc2c1	-15	0	-80%	0.82µM*	i	i
COc1cc2sc3ccc(C#CC4(O)CCCCC4)cc3c(=O)c2cc1OC	28	46	?	9.2µM*	i	i
CN(C)CCNC(=O)/C(=C/c1ccc(-c2ccc(Cl)cc2Cl)o1)NC(=O)c1ccccc1	4	-14	?	7.3µM*	?	?
COc1ccc(C(=O)N[C@H](C(=O)OCCCOC(=O)[C@@H](NC(=O)c2ccc(OC)cc2)C(C)C)C(C)C)cc1	0	0	-12%	10%	i	i
COc1cccc(CNC(=O)c2c(C)nn(-c3ccc(F)cc3)c2-n2cccc2)c1	3	nt	nt	nt	i	9.2µM*
CC(C)=CCC[C@](C)(O[C@@H]1O[C@H](CO[C@@H]2O[C@H](CO)[C@@H](O)[C@H](O)[C@H]2O)[C@@H](O)[C@H](O)[C@H]1O)C1CC[C@]2(C)C1C(=O)CC1[C@@]3(C)CC[C@H](O[C@H]4O[C@@H](CO)[C@H](O)[C@@H](O)[C@@H]4O)C(C)(C)C3CC[C@]12C (stereo partly drawn)	15	32	-43%	-11%	i	i
O=C(c1ccccc1)N1CCN(Cc2c[nH]c3ccccc23)CC1	2	-85*	3%	-1%	i	i
CCOC(=O)c1ccc(-c2ccc(/C=C(\C#N)C(=O)NCC3CCCO3)o2)cc1 (stereo not drawn)	7	3	5%	14%	i	16µM*
COc1cc(C2c3cc4c(cc3OC(C)(N3CCCC3)C2C)OCO4)cc(OC)c1OC (stereo not drawn)	-14	-21	5.2µM*	0.65µM*	1.5µM*	2.6µM*
COc1cc(Cl)ccc1OC1(C)CCN(Cc2ccc(SC)cc2)C1 (stereo not drawn)	-16	-70*	nt	nt	i	i

Bioassay records deposited in PubChem BioAssay by National Center for Advancing Translational Sciences (NCATS).
